SENP7 block: SENP7 protease inhibitors, primary screen, biochemical, luminescence, uHTS. recombinant SENP7, Z-RLRGG-aminoluciferin luminescence, 40 min. inhibition, % at 5 µM. AID 434973, 2010. actives 1.5% (n = 330,000);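 active = inhibition above about 50% at the single test dose, limit read from the data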;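 also: plate controls were DMSO with enzyme for no effect and no enzyme buffer wells for full effect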
LGR2 antag: inhibitors of bursicon-induced LGR2 CRE-luciferase signal, primary screen, cell-based, HEK293, CRE-luciferase reporter, bursicon stimulation; bursicon-stimulated, 4 h; inhibition, % at 9.99 µM; actives 0.35% (n = 380,000); AID 720647, 2013; Drosophila bursicon receptor LGR2 (rickets);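 active = drop in luminescence signal, shown as inhibition above about 50% in the replicate tests, limit read from the data, passing the limit was not always enough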;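 also: agonist challenge used bursicon conditioned medium at about half maximal strength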
HSP90 refold inh: HSP90 inhibitors, primary screen, cell lysate, luminescence; Heat shock protein HSP 90 (rabbit reticulocyte lysate; luciferase refolding); Rabbit reticulocyte lysate, luciferase refolding luminescence, 3 h; inhibition, % at 5.6 µM; actives 0.91% (n = 290,000); AID 1789, 2009;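 active = inhibition above the screen-wide mean plus 3 SD, computed separately per campaign, cut at about 16% in these data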;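 also: 0% = DMSO wells and 100% = 60 µM geldanamycin wells; inhibitors lower the luminescence because luciferase stays unfolded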
SENP8 block-1: SENP8 protease inhibitors, primary screen, biochemical, luminescence | inhibition, % at 10 µM | purified SENP8, Z-RLRGG-aminoluciferin cleavage | actives 1.2% (n = 330,000) | Sentrin-specific protease 8 (Homo sapiens), Q96LD8; in the data active = inhibition above about 50%
Target sequence (Q96LD8 whole entry, looked up): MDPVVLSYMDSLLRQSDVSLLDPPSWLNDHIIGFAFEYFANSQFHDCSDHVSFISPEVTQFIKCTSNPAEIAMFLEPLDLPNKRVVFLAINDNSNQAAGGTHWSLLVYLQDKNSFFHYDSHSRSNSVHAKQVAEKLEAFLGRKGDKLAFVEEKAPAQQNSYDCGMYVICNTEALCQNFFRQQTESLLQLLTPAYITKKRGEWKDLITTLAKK
SENP6 block: SENP6 protease inhibitors, primary screen, biochemical, luminescence, uHTS; Sentrin-specific protease 6 (Homo sapiens), Q9GZR1; Recombinant SENP6 catalytic domain, aminoluciferin luminescence; inhibition, % at 10 µM; actives 1.8% (n = 330,000); AID 2599, 2010;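 active = inhibition above about 50% at the single tested dose, limit read from the data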;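 also: plate controls were DMSO wells with enzyme for no effect and DMSO wells lacking enzyme for full effect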
SENP8 block-2: human SENP8 protease inhibitors, primary screen, biochemical, fluorescence, Nedd8 protein substrate, uHTS | Sentrin-specific protease 8 (Homo sapiens), Q96LD8 | recombinant SENP8 | actives 0.64% (n = 360,000) | AID 602440, 2012 | inhibition, % at 20 µM; in the data active = inhibition mostly above about 40%, no sharp cut-off; inactive = mostly below about 27%
SENP8 confirm: SENP8 protease inhibitors, retest, confirmation, biochemical, luminescence, single concentration | inhibition, % at 12.5 µM | Recombinant SENP8, Z-RLRGG-aminoluciferin luminescence, 60 min | actives 40% (n = 6,200) | shares compounds with SENP7 block;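 active = mean inhibition across replicates above about 50%, limit read from the data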
SENP6 confirm: SENP6 protease inhibitors, confirmation, biochemical, luminescence, single concentration | shares compounds with SENP7 block | recombinant SENP6, Z-RLRGG-aminoluciferin luminescence | inhibition, % at 12.5 µM | actives 58% (n = 6,200)
SENP7 confirm: SENP7 protease inhibitors, retest, confirmation, biochemical, luminescence, single concentration; shares compounds with SENP7 block; inhibition, % at 12.5 µM; actives 69% (n = 6,200); recombinant SENP7, Z-RLRGG-aminoluciferin luminescence, 40 min
Casp3 select: caspase-3 protease inhibitors, confirmation, selectivity assay for SENP inhibitor project, biochemical, single concentration. shares compounds with SENP7 block. inhibition, % at 12.5 µM. actives 60% (n = 6,200). purified caspase-3, Z-DEVD-aminoluciferin luminescence, 60 min;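 active = mean inhibition above about 50%, limit read from the data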;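 also: plate controls were enzyme with DMSO for no effect and wells without caspase-3 for full effect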
Target sequence (P42574 28-227 limits assumed): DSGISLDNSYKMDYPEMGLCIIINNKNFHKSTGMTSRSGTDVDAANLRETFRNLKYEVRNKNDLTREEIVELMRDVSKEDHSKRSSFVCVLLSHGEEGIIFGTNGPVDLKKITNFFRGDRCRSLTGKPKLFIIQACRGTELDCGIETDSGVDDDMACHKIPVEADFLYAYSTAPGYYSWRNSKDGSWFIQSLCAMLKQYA
SENP luc ctr: interferes with luciferase luminescence in SENP counter-screen; shares compounds with SENP7 block; inhibition, % at 12.5 µM; AID 488919; actives 39% (n = 6,200); Pre-incubated SENP8/Z-RLRGG-aminoluciferin, luciferase luminescence interference;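 active = mean inhibition above about 50% when retested at one dose, limit read from the data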;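 also: plate controls were DMSO wells with completed reaction for no effect and substrate without enzyme for full effect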
The depositor's hits bear a star. Shown are actives, neighbours in structure and some others; about 2.3% of the full set was active somewhere.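 The calls were made as follows, unless noted: active = mean inhibition above about 50% in the one-dose retest (limit read from the data); inactive = the rest.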

For C[C@@H]1CN([C@H](C)CO)C(=O)c2cc(Br)cnc2O[C@@H]1CN(C)CC1CCOCC1 the results were LGR2 antag 4.
For NNc1nc(-c2ccccc2)nc2sc3c(c12)CCCC3 the results were SENP7 block 80*, LGR2 antag 7, HSP90 refold inh 8, SENP8 block-1 66*, SENP6 block 79*, SENP8 block-2 -150, SENP8 confirm -7, SENP6 confirm 12, SENP7 confirm 20, Casp3 select 16 and SENP luc ctr 16.
Screening CCCCc1ccc(NC(=S)NCc2cccc(OC)c2)cc1 returned SENP7 block 12, LGR2 antag 5, HSP90 refold inh 2, SENP8 block-1 -2, SENP6 block 6 and SENP8 block-2 8.
For CC(C)NC(=O)Nc1ccc2c(c1)C(=O)N([C@H](C)CO)C[C@H](C)[C@@H](CN(C)C(=O)CCC(F)(F)F)OCCCC[C@@H](C)O2 the results were LGR2 antag 7.
Screening Cc1cccc(S(=O)(=O)N[C@H]2CC[C@H](CCn3cc(-c4ccccn4)nn3)O[C@H]2CO)c1 returned LGR2 antag -3.
`CC(=O)Oc1cccc(/C=C2\Sc3ccccc3C2=O)c1` gave SENP7 block 83*, LGR2 antag -13, HSP90 refold inh 8, SENP8 block-1 89*, SENP6 block 91*, SENP8 block-2 -6, SENP8 confirm 75*, SENP6 confirm 94*, SENP7 confirm 68*, Casp3 select 41 and SENP luc ctr 23.
For O=C(Nc1sc2c(c1C(=O)O)CCCC2)c1cccc(Cl)c1 the results were SENP7 block 38, LGR2 antag -65, HSP90 refold inh -4, SENP8 block-1 91*, SENP6 block 92*, SENP8 block-2 -18, SENP8 confirm 96*, SENP6 confirm 96*, SENP7 confirm 99*, Casp3 select 87* and SENP luc ctr 96*.
Screening CCOCC(=O)Nc1cc(C(=O)Nc2ccccc2)ccc1Cl returned SENP7 block 33, HSP90 refold inh -3, SENP8 block-1 14, SENP6 block 26 and SENP8 block-2 29.
`Nc1nnnn1/N=C/c1ccccc1` gave SENP7 block 2, LGR2 antag 11, HSP90 refold inh -4, SENP8 block-1 -1, SENP6 block 15 and SENP8 block-2 11.
Screening COc1ccc2c3c([nH]c2c1)[C@@H](CO)N(C(=O)CC1CC1)CC31CCN(C(=O)CC2CC2)CC1 returned LGR2 antag 9.
Screening CCOc1ccc(-n2nc3cc(C)c(N)cc3n2)cc1 returned SENP7 block 13, LGR2 antag -48, HSP90 refold inh 11, SENP8 block-1 46, SENP6 block 73*, SENP8 block-2 inactive, SENP8 confirm 40, SENP6 confirm 74*, SENP7 confirm 94*, Casp3 select 38 and SENP luc ctr 6.
CSC1=NSC2=NC(=O)/C(=C\c3ccc(OC(=O)c4ccco4)cc3)C(=N)N12 was read as SENP7 block 37, LGR2 antag -7, HSP90 refold inh -4, SENP8 block-1 91*, SENP6 block 89*, SENP8 block-2 15, SENP8 confirm 90*, SENP6 confirm 90*, SENP7 confirm 96*, Casp3 select 90* and SENP luc ctr 4.
`CO[C@H]1CN(C)C(=O)c2cc(NC(=O)C3CCCC3)ccc2OC[C@H](C)N(C(=O)CC2CC2)C[C@@H]1C` gave LGR2 antag -10.
Screening Cc1cccc(C#Cc2ccccc2)n1 returned SENP7 block 90*, SENP8 block-1 84*, SENP6 block 91*, SENP8 block-2 5, SENP8 confirm -8, SENP6 confirm 73*, SENP7 confirm 96*, Casp3 select 82* and SENP luc ctr 8.
Screening C=CCSc1nc2ccccc2n1C(=O)/C=C/c1ccc(OC)c(OC)c1 returned LGR2 antag 43, HSP90 refold inh -2 and SENP8 block-2 -24.
For Cc1ccc(-c2cc(-c3ccccc3)no2)cc1 the results were SENP7 block 98*, LGR2 antag 57*, SENP8 block-1 92*, SENP6 block 97*, SENP8 block-2 12, SENP8 confirm -23, SENP6 confirm 29, SENP7 confirm 71*, Casp3 select 26 and SENP luc ctr 24.
Screening O=C(Nc1ccc2nsnc2c1)c1ccc2c(c1)OCO2 returned SENP7 block 78*, LGR2 antag 5, HSP90 refold inh -4, SENP8 block-1 65*, SENP6 block 67*, SENP8 block-2 -275, SENP8 confirm 37, SENP6 confirm 57*, SENP7 confirm 88*, Casp3 select 80* and SENP luc ctr 46.
Screening Cc1cc(NN)nc(NS(=O)(=O)c2ccccc2Cl)n1 returned SENP7 block 7, LGR2 antag -19, HSP90 refold inh -1, SENP8 block-1 4, SENP6 block 7 and SENP8 block-2 12.
`Cc1ccccc1OCc1nc2ccccc2[nH]1` gave SENP7 block 86*, LGR2 antag -69, HSP90 refold inh 10, SENP8 block-1 68*, SENP6 block 80*, SENP8 block-2 1, SENP8 confirm 72*, SENP6 confirm 72*, SENP7 confirm 92*, Casp3 select 86* and SENP luc ctr 62*.
